Reference: PubChem BioAssay (NCATS)
Records with an inconclusive call do not appear. Calls of active or inactive are those of the source. Unless noted, the call rests on the fitted dose curve.

Experiments:
[1] = qHTS for Inhibitors of the Functional Ribonucleoprotein Complex (vRNP) of Lassa (LASV) Arenavirus: LASV Primary Screen - GLuc reporter signal (AID 1347082; calls by dose curve; tested in HEK293 reporter line; further: nearly all actives have a fitted effect of over 60% in size); conditions: LASV minigenome vRNP, Gaussia luciferase reporter; series mostly up to 57.5 µM
[2] = qHTS for Inhibitors of the Functional Ribonucleoprotein Complex (vRNP) of Lassa (LASV) Arenavirus: Viability assay - alamar blue signal for LASV Primary Screen (AID 1347083; calls by dose curve; tested in HEK293 reporter line; further: nearly all actives have a fitted effect of over 80% in size); conditions: cell viability, alamar blue fluorescence (LASV minigenome counter-screen); series mostly up to 57.5 µM
[3] = qHTS for Inhibitors of the Functional Ribonucleoprotein Complex (vRNP) of Lymphocytic Choriomeningitis Arenaviruses (LCMV): Viability assay - alamar blue signal for LCMV Primary Screen (AID 1347085; calls by dose curve; tested in HEK293 reporter line; further: nearly all actives have a fitted effect of over 80% in size); conditions: alamar blue viability counter-screen, LCMV vRNP screen cells; series mostly up to 57.5 µM
[4] = target: Nucleoprotein (Lymphocytic choriomeningitis virus (strain Armstrong)) (UniProt P09992); assay: qHTS for Inhibitors of the Functional Ribonucleoprotein Complex (vRNP) of Lymphocytic Choriomeningitis Arenaviruses (LCMV): LCMV Primary Screen - GLuc reporter signal (AID 1347086); conditions: LCMV minigenome vRNP cell assay, Gaussia luciferase reporter; series mostly up to 57.5 µM; further: nearly all actives have a fitted effect of over 70% in size
Sequence of Nucleoprotein (Lymphocytic choriomeningitis virus (strain Armstrong)) (P09992 whole entry, looked up): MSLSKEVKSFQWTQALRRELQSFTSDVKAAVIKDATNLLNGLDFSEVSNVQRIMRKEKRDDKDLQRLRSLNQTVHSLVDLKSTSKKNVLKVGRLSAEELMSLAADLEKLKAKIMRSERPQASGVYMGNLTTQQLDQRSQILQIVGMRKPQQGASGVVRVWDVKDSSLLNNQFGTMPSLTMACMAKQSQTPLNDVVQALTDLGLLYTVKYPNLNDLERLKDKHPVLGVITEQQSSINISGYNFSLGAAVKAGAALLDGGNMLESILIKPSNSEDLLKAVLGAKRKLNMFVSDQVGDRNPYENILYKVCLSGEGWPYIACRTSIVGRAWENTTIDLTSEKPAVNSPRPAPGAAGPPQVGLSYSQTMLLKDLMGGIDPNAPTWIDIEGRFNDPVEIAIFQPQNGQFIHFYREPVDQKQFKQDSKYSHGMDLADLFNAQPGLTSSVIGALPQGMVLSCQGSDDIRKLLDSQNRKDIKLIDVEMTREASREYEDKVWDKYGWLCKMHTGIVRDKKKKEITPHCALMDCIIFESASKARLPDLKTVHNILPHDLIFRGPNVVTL

Measured: Potency

CC[C@H](C)C(=O)N[C@H]1CCCN1C(=O)/C=C/c1ccccc1
inactive: all assays above

CCOC(=O)c1cccc(C(=O)OCC)n1
inactive: all assays above

C/C=C(\C)C(=O)O[C@H]1CC(C)=C2C(=O)C=C(C)C2[C@@H]2OC(=O)[C@@](C)(OC(=O)C=C(C)C)C21 (some centres not stated)
inactive: all assays above
